Reference: PubChem BioAssay AID1508649 (National Center for Advancing Translational Sciences (NCATS), 2021)
In all, about 43,000 compounds went through this assay and about 830 (1.9%) were called active. Not shown: some 30% with an inconclusive outcome. The sample holds actives, similar compounds and a random draw of the others, so the mix is not that of the screen. Rule for the calls: active = clear falling dose curves in both reporters; inconclusive = both reporters move, but less clearly or upward; inactive = either reporter flat; the % is the NLuc reporter signal.

Experiment: Cell-based coincidence reporter assay to measure PMP22 gene transcription in S16 Pmp22-F2sN cells - Primary screen
Details: S16 Pmp22-F2sN Schwann cells (luciferase reporters placed in the Pmp22 gene), FLuc/NLuc coincidence luminescence, 24 h; series mostly up to 57.5 µM; activity change, negative = inhibition: at the top concentration
Excerpt: Assay Provider: Jim Inglese Ph.D. National Center for Advancing Translational Science, National Institutes of Health, Rockville, MD CMT is a heterogeneous group of neurological disorders that affect approximately 1 in 2,500 people. In particular, the most common form of CMT, CMT1A is genetically linked to the duplication of the PMP22 gene which leads to Schwann cell overexpression, thus manifesting itself as a typical case of dose-sensitive diseases. To identify small molecule compounds that can mediate the expression of PMP22 we developed a phenotypic assay screening strategy by utilizing genome editing techniques to construct Schwann cell lines containing novel reporter technology to monitor the transcriptional or translational regulation of PMP22. For high sensitivity we use a bioluminescent reporter system embedded in the 3' UTR of the PMP22 gene (S16(c9) Pmp22-F2sN) to identify compounds that inhibit gene expression. […] We can further discriminate the effect of all transcriptionally active molecules on PMP22 translation or stability with an assay that incorporates a short NLuc peptide (HiBiT) at the C-terminus of expressed PMP22 (S16(f8) PMP22-HiBiT) allowing alpha complementation and luminescence detection of membrane-associated PMP22 protein. These assays were screened against the NCATS Sytravon Library Collection. Miniaturization of these assays to 1536-well plate format for quantitative high throughput screening (qHTS) yielded rich data sets immediately from the qHTS assay (S16(c9) Pmp22-F2sN), when compared with data from a cell viability assay (Cell TiterGlo) to identify compounds that decreased the output signals through cellular toxicity to streamline the selection process of actives for subsequent characterization using the HiBiT assay (S16(f8) PMP22-HiBiT).
Cell-based coincidence reporter assay to measure PMP22 gene transcription in S16 Pmp22-F2sN cells PROTOCOL TABLE (format as described by Inglese J, Shamu CE and Guy RK. 2007) SEQUENCE No. (e.g., 1, 2, 3, etc.); […] (e.g., Cells, Incubation, Reagent, etc.); VALUE and DESCRIPTION. 1. Cells. Add 500-1,000 cells in 4 uL in growth media (DMEM High Glucose, No Phenol Red media + 10% heat-inactivated FBS + 1% Pen/Strep supplemented media) per well into Greiner 1536-well white/solid bottom high base, TC-treated plates. 2. Compounds. Library compounds and controls added at 23nL per well, transferred by Pin Tool. 3. Incubation. Incubate plates at 37C, 5% CO2, 95% RH for 24 h. 4. Reagent. Add 3.5uL Nano-Glo Dual-Luciferase Reporter Assay System reagent 1: Lysis and FLuc reagent per well of Greiner 1536-well plates. 5. Incubation. Incubate plates at room temperature for 10 min., protect from light. 6. Detector. FLuc luminescence measured using CCD-based camera (Viewlux). 7. Reagent. Add 3.5uL Nano-Glo Dual-Luciferase Reporter Assay System reagent 2: Stop&Glo reagent per well of Greiner 1536-well plates. 8. Incubation. Incubate plates at room temperature for 10 min., protect from light. 9. Detector. NLuc luminescence measured using CCD-based camera (Viewlux). NOTES (numbers refer to Sequence numbers above; values are from representative experiments) 6. Luminescence Read #1 (FLuc): Clear filter; Exposure = 10 sec, Gain = High, Speed = Slow, Binning = 2X 9. Luminescence Read #2 (NLuc): Clear filter; Exposure = 1 sec, Gain = High, Speed = Slow, Binning = 2X REFERENCES: 1. Inglese J, Shamu CE and Guy RK, Reporting data from high throughput screening of small molecule libraries, Nature Chemical Biology, 2007, 3(8): 438-441. doi.org/10.1038/nchembio0807-438 2. Yasgar A, Shinn P, Jadhav A, Auld DS, Michael S, Zheng W, Austin CP, Inglese J and Simeonov A, Compound Management for Quantitative High-Throughput Screening. J. Assoc. Lab. Auto., 2008, 13: 79-89. doi: 10.1016/j.jala.2007.12.004
% is set by controls: 0 for no effect and ±100 for the full control effect; potency is the fitted concentration of half-maximal effect.

| Compound | activity change, negative = inhibition | Potency |
| --- | --- | --- |
| CCc1cnc2c(c1SCC(=O)N1CCC(C)CC1)c(=O)n(C)c(=O)n2C | -1.6% (inactive) | – |
| COc1ccc(NC(C)=O)cc1NC(=O)CN1CCN(c2ccc(F)cc2)CC1 | 4.65% (inactive) | – |
| CCC(=O)N1CCc2cc(Br)cc(S(=O)(=O)CCC(=O)N3CCN(c4ccc(F)cc4)CC3)c21 | -7.19% (inactive) | – |
| COCC(C)NS(=O)(=O)c1ccc(N2CCCCS2(=O)=O)cc1 (centres undefined) | -17.4% (inactive) | – |
| Cc1ccccc1CNC(=O)Cn1c(C)c2cnn(-c3ccccc3)c(=O)c2c1C | -12.3% (inactive) | – |
| Cc1c(Cl)cccc1NC(=O)N1CCN(C(=O)c2nsc3ccccc23)CC1 | 6.76% (inactive) | – |
| COc1cc(C(=O)N2CCC(c3ccncc3)CC2)cc(OC)c1OC | -7.79% (inactive) | – |
| Cc1ccc2ncc(C(=O)Nc3ccc(OC(F)(F)F)cc3)c(=O)n2c1 | -9.44% (inactive) | – |
| CCOC(=O)c1sc(NC(=O)/C=C/c2ccc(C(C)C)cc2)c(C(=O)OCC)c1C | -30.7% (inactive) | – |
| Cc1nnc(N2CCCC(C(=O)NCCN(C)C)C2)c2nn(-c3ccccc3)c(C)c12 (centres undefined) | -57.6% (inactive) | – |
| COc1ccc(-c2nn3c(=O)cc(CN4CCN(C(=O)c5ccc(OC)c(OC)c5)CC4)nc3s2)cc1 | 12.8% (inactive) | – |
| COc1cc(C)ccc1OCCSc1nc2ccc(NC(=O)c3ccc(C)cc3)cc2s1 | -8.04% (inactive) | – |
| COc1ccccc1Nc1c2c(nc3ccc(NC(=O)/C=C/c4cc(OC)c(OC)c(OC)c4)cc13)CCCC2 | – | 6.04 µM (active) |
| CCOc1ccc(N(CC)C(=O)c2noc3c2COc2ccc(C)cc2-3)cc1 | -28.9% (inactive) | – |
| COc1ccc(-c2onc(C)c2C)cc1S(=O)(=O)NCC1CCN(Cc2cccc(F)c2)CC1 | – | 14.1 µM (active) |
| Cc1nnc(SCC(=O)NCc2ccccc2Cl)c2nn(-c3ccccc3)c(C)c12 | – | 14.1 µM (active) |
| CCOc1ccc(NC(=O)C2CCN(S(=O)(=O)c3cc(-c4noc(C)n4)ccc3C)CC2)cc1 | -42.5% (inactive) | – |
| Cc1ccc(CCNC(=O)C2CCN(c3nnc(-n4cccc4CNc4ccc(C)cc4)s3)CC2)cc1 | – | 20 µM (active) |
| O=C(Nc1ccc2nc(SCCOc3ccccc3)sc2c1)c1ccco1 | -21.5% (inactive) | – |
| O=C(CC1Oc2ccccc2NC1=O)NCc1ccc(F)cc1 (centres undefined) | -7.34% (inactive) | – |

| Compound | activity change, negative = inhibition | Potency |
| --- | --- | --- |
| CCc1ccc(S(=O)(=O)n2ccnc2)cc1 | 0.251% (inactive) | – |
| Cc1ccc(NC(=O)c2nc(S(=O)(=O)Cc3cccc(C)c3)ncc2Cl)cc1 | – | 4.22 µM (active) |
| COc1ccc(OC)c(-n2nnc(-c3nc(-c4cc(OC)c(OC)c(OC)c4)no3)c2C)c1 | -0.737% (inactive) | – |
| COC(=O)c1c(NC(=O)CCCOc2ccccc2)sc2c1CCC(C)C2 (centres undefined) | 7.02% (inactive) | – |
| O=C(CN1C(=O)CCn2nc(-c3ccccc3)cc21)NCc1ccccc1 | -8.68% (inactive) | – |
| COc1ccccc1CNC(=O)Cn1nc(C)c2nn(-c3ccc(Cl)cc3)c(C)c2c1=O | -3.87% (inactive) | – |
| O=C(NCCCN1CCN(c2cccc(Cl)c2)CC1)c1nnc(Cc2ccc(F)cc2Cl)o1 | – | 18.9 µM (active) |
| Cc1ccc(Nc2nc3ccccc3nc2-n2nc(C)cc2C)c(Cl)c1 | -3.07% (inactive) | – |
| COc1cccc(N2CCN(S(=O)(=O)c3ccc4c(c3)CCCN4C(C)=O)CC2)c1 | -20.8% (inactive) | – |
| COc1ccc(NC(=O)c2oc3ccc(S(=O)(=O)N4CCOCC4)cc3c2C)cc1 | 14.2% (inactive) | – |
| Cc1ccc(C)c(S(=O)(=O)n2nc(C)c(S(=O)(=O)N3CCC(C)CC3)c2C)c1 | -0.0168% (inactive) | – |
| CCC(C(=O)Nc1cccc(-c2nc3cccnc3s2)c1C)c1ccccc1 (centres undefined) | -37.5% (inactive) | – |
| COc1cccc(C(=O)NC2(C(F)(F)F)C(=O)Nc3c2c(=O)[nH]c(=O)n3-c2ccc(C)cc2)c1 (centres undefined) | -20.3% (inactive) | – |
| CC(=O)N1CCCc2cc(S(=O)(=O)N3CCCC(C(=O)NCc4ccc(Cl)cc4)C3)ccc21 (centres undefined) | -50.4% (inactive) | – |
| CCOc1ccc(NC(=O)c2c(NC(=O)Cc3ccccc3)sc3c2CCC(C)C3)cc1 (centres undefined) | – | 18.9 µM (active) |
| CCCCS(=O)(=O)c1oc(-c2cccs2)nc1S(=O)(=O)c1ccccc1 | – | 1.82 µM (active) |
| CCOc1ccccc1NC(=O)Cn1nnc(C(=O)NCc2cccs2)c1N | – | 0.401 µM (active) |
| Cc1ccccc1C(=O)Nc1sc2c(c1C(=O)N1CCC(C)CC1)CCCC2 | -10.7% (inactive) | – |
| Cc1cccc(NC(=O)Cn2cc(S(=O)(=O)Cc3ccccc3Cl)c3ccccc32)c1 | -23.6% (inactive) | – |
| O=C(Cc1ccccc1)Nc1sc2c(c1C(=O)Nc1ccc(Br)cc1)CCC2 | -32.6% (inactive) | – |

| Compound | activity change, negative = inhibition | Potency |
| --- | --- | --- |
| COc1ccc(N2CCN(Cc3nc4c(c(=O)[nH]c(=O)n4C)n3Cc3ccc(Cl)cc3)CC2)cc1 | -16.2% (inactive) | – |
| COc1ccc(OC)c(CNC(=O)Cn2nc(C)c3c(C)n(-c4ccccc4)nc3c2=O)c1 | -3.25% (inactive) | – |
| Cc1cccc(Nc2cc(C)nc(-n3nc(C)cc3C)n2)c1 | – | 9.15 µM (active) |
| Cc1ccc(NC(=O)C2CCCN2S(=O)(=O)c2cccc3cccnc23)c(C)c1 (centres undefined) | -8.58% (inactive) | – |
| COc1cc2c(cc1OC)C(COc1ccc(F)cc1)N(C(=O)c1ccccc1F)CC2 (centres undefined) | 0.344% (inactive) | – |
| Cc1cccc(Nc2nc(C)nc(N)c2S(=O)(=O)c2ccccc2)c1 | -24.8% (inactive) | – |
| CCn1c(C(=O)Nc2cc(Cl)ccc2C)cc2sc(Cl)cc21 | -32.4% (inactive) | – |
| CCOc1ccc(N(CC)C(=O)C2CCN(S(=O)(=O)c3cccc4nonc34)CC2)cc1 | -35.2% (inactive) | – |
| COc1ccccc1-c1cc2nc(C)c(CCC(=O)O)c(C)n2n1 | 27.9% (inactive) | – |
| Cc1cccc(NC(=O)CSc2nc(-c3ccco3)cc(C(F)(F)F)n2)c1C | -2.59% (inactive) | – |
| COc1ccc(C(=O)COC(=O)CCCC(=O)Nc2cc(C(F)(F)F)ccc2Cl)cc1 | 3.27% (inactive) | – |
| Cc1ccc(F)cc1NC(=O)CCSc1nc(-c2ccco2)cc(C(F)(F)F)n1 | 9.36% (inactive) | – |
| Cc1ccc(Nc2c(-c3ccc(C)s3)nc3ccccn23)cc1 | -18.5% (inactive) | – |
| COc1ccc(-n2nc(C(=O)NCCc3ccc(Cl)cc3)c3c4ccccc4n(C)c3c2=O)cc1Cl | -8.53% (inactive) | – |
| COC(=O)c1cc2occc2n1Cc1nc(-c2ccc(C)cc2)oc1C | -7.42% (inactive) | – |
| COc1ccc(N2CC(C(=O)NCCS(=O)(=O)N3CCN(c4ccccc4)CC3)CC2=O)cc1 (centres undefined) | 5.34% (inactive) | – |
| COc1ccccc1-c1cc(C(F)(F)F)nc(S(=O)(=O)CCCC(=O)Nc2cc(C)ccc2O)n1 | -12.6% (inactive) | – |
| COc1ccccc1-c1noc(-c2ccc(NCc3ccccc3)c([N+](=O)[O-])c2)n1 | -5.34% (inactive) | – |
| Cc1noc(/C=C/N(C)C)c1S(=O)(=O)N1CCCC(C(=O)Nc2cccc(F)c2)C1 (centres undefined) | -12.4% (inactive) | – |
